Data taken from the supplement of paper PMC6555819.

What follows are sequences tested on VDR:RXRa (NR concentration 270 nM, RXRa partner concentration 90 nM) (assay: PBM binding z-score (relative to random genomic background probes); higher = stronger binding; sequences stand for … in GC…GCGATTGACAGCGTAGAATGAAGG).
Experimental: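 Protein-binding microarray (Agilent 4x180K custom design, double-stranded 60-nt probes: 5' GC cap, 34-nt variable region, 24-nt constant primer region; full probe sequence given). Purified or IVT nuclear receptor:RXRα heterodimers (3:1 NR:RXRα, mostly 270:90 nM) or homodimers were incubated for 1 h in PBS with 2% milk and no ligand, then detected with Alexa488 antibodies. Fluorescence from o1-orientation probes (~5 replicates averaged) was converted to z-scores against 500 random hg19 background probes. Variable regions are seed direct-repeat (DR0–DR5) sites, all their single-nucleotide variants and half-site ablations.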
For CGTCCGAGGTCAGCAGGTCAGTGAAAGCGACGTG, the PBM binding z-score was 4.86. GATACAGGGTCAGCTGGAGGCCAGAGTATGGAAA gave a PBM binding z-score of 3.29. CCTAGCAGCCCAGGGTCACTCAAGCATTTCGCTT was tested, and the PBM binding z-score was 2.44. For TCGGGTAGGTTAGGGGCATTCAGAATGGCGTCGA, the PBM binding z-score was 1.57. Work on AATACAGGGTCACTAGGCCAGAGTCGGTACGAAT yielded a PBM binding z-score of 4.03. Sequence CCTAGTGGGTCAAGGTCACACACGCTATAGGTAC has a PBM binding z-score of 4.64. With ATCTCTAGGTAACAAGTACAGTGAAAGAGAGGAC the PBM binding z-score was 0.429. For GCTCGGAGGACAAGGTCCGAGCTTTGTCCGTAGA, the PBM binding z-score was -0.684. In the case of TCTTGTAGATCTATAGAGGTTAAGAAAGTGCGCT, the PBM binding z-score is reported as 1.65. With TCTGCTAGGTCAACGATGGTCAGCAAATCTGCTA the PBM binding z-score was 1.64. TCTATTAGTTGATTTGGGCAACCGAAACAGCGGA gave a PBM binding z-score of 0.688. TCATATAGGTAATACAGGTGAAAGACGGCATCTA showed a PBM binding z-score of 1.02. For TCTAGTTGGTCAAAGGTTACACACTCGAAATGCG, the PBM binding z-score was 3.11. GCTCAGAGGACAAGGTCAGAGCTTTGTCCGTAGA gave a PBM binding z-score of 1.69. TCTCGGAGGACACGTAGGTCAGAGCTTTCCAGAG showed a PBM binding z-score of 1.13. CGTCAAAGTTCAAGGTAACCTAACAGAAAGCAGC gave a PBM binding z-score of 3.96. With AGAATGAGGTTATACGTCGATCAGGGAAGAAAGT the PBM binding z-score was 1.29. For AGAATGAGGTTAAGCTCAGGGAAACAGAATACAT, the PBM binding z-score was 1.26. In the case of CGAACGAGGGCATGAGTTGATAGTAAATGCCGAT, the PBM binding z-score is reported as 1.17. With CCTCGGAGGACCGAAGGTCAGAGCTGTCCGCTTT the PBM binding z-score was 0.565. CGAACGAGGGCATGAGATGATAGCAAATGCCGAT was tested, and the PBM binding z-score was 0.478. Sequence AGAATGAGGTTGAGATCAGGGAAACAGAATACAT has a PBM binding z-score of 0.141. With TTACCAAGGTGAGGGTCGTTGATCCCTCTGTAGA the PBM binding z-score was 0.884. With CGTCCAAGGTCATAGGAGGTCAGAGAAGACAGAT the PBM binding z-score was 6.67. With ATATGTAGGTTACAGCCGGGTCATTCAGGCTATG the PBM binding z-score was 4.1. TCTTGTAGATCAACAAGAGGTTAAGAAAGATCGA was tested, and the PBM binding z-score was 1.08. In the case of ACTAGTTGGTCAGCTGAGGACACACACAATTCGG, the PBM binding z-score is reported as 0.506. For CCTACTGGGCCAAACAGGTCATTGATGCCGATAA, the PBM binding z-score was 2.82. Work on GCTGCTAGGTCACCTGATGGTCAGCTAAAGCTCG yielded a PBM binding z-score of 1.31. CAAACTAGGTCACAGATGTCAAAGTCCGTGCGTA gave a PBM binding z-score of 4.5. In the case of CCTAGTTGGTCAGGAGCTCACACACCGGATATGA, the PBM binding z-score is reported as 0.0372. ATCTCTCGGTAAGACTCAGTTCAGTGAAGAACGC showed a PBM binding z-score of 0.848. Sequence AGAATGAGGTTAAGATCGGGGAAACAGAATACAT has a PBM binding z-score of 1.18. GCGACTGGGGCAAAGCAGGTTAGCATAAGGTTGG showed a PBM binding z-score of -0.429. Sequence TCTCGGAGGACACGAAGGTCCGAGCTTTCCAGAG has a PBM binding z-score of 0.0624. Sequence AGAATGAGGTTATACGTAGAACAGGGAAGAAAGT has a PBM binding z-score of 1.26. With ATCTCTAGGTAACTAAGTTCAGTGAATGCCGAAC the PBM binding z-score was 4.26. In the case of CCGAGTAGGTTACGGGGCATTCAGGCAACGGTGA, the PBM binding z-score is reported as 0.208. Work on CCCAGTAGGTTATGGGGCATTCAGGCAACGGTGA yielded a PBM binding z-score of 0.00537. With CCTGCTAGGTCATGGGCAGCTAATCTACAGTATG the PBM binding z-score was 1.19.
